AMA1-RON2 inh: disrupts binding of P. falciparum AMA1 to RON2. AlphaScreen AMA1-biotinylated RON2 peptide binding. Potency, µM (doses to about 58.2 µM), without a hit: top-dose activity change, negative = inhibition, usual class: inhibitors. 360,000 tested, 0.2% active. AID 720542; active means well fitted inhibition curve with a large enough effect; inconclusive means small, poorly fitted or top-dose-only effect; inactive means no such curve, though single readings can be large or run the other way;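 further: potency means the concentration at half of the fitted maximal effect; 0% = vehicle wells and -100% = peptide control; nearly all actives have a fitted effect of over 45% in size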
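AMA1 (3D7) with his tag at 25 nM final met compounds first, then biotinylated RON2 peptide at 25 nM; detection used donor plus acceptor beads, 10 µg/mL apiece, read by AlphaScreen after 30 min at room temperature.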
CHX counter: counter-screen for Shiga toxin inhibitors: cycloheximide protein synthesis inhibition. cell reporter, cycloheximide protein synthesis inhibition counterscreen. max response, %. 300,000 tested, 12% active. AID 2314; in the data active means max response mostly above about 13%, no sharp cut-off; inactive means mostly below about 14%; further: read at 38.3 µM for the half of the compounds with a filed dose; 0% is about no effect
Shiga inhibitor: inhibitors of Shiga toxin in Vero cells; Vero cells, Shiga toxin protein synthesis inhibition reporter; inhibition, % at 38.7 µM; 290,000 tested, 9.2% active; in the data active means inhibition mostly above about 28%, no sharp cut-off; inactive means mostly below about 43%; further: 0% is about no effect
LASV entry inh: blocks Lassa virus binding to or entry into cells; Lassa virus pseudotype entry inhibition, cell reporter; Potency, µM (series often up to 37.9 µM), without a hit: at the highest dose activity change, negative = inhibition, actives largely listed as inhibitors; 300,000 tested, 1.2% active; calls by dose curve; tested in HEK293 cells; further: potency means the concentration at half of the fitted maximal effect; on the % scale 0 is the no-effect control and ±100 the full control effect; nearly all actives have a fitted effect of over 50% in size
Marburg entry inh: inhibitors of Marburg virus binding or cell entry; AID 540276; Marburg virus pseudotyped entry inhibition, cell reporter; Potency, µM (series often up to 37.8 µM), for the others: at the highest dose activity change, negative = inhibition, actives largely listed as inhibitors; 300,000 tested, 1.8% active; calls by dose curve; tested in HEK293 cells; further: potency means the concentration at half of the fitted maximal effect; on the % scale 0 is the no-effect control and ±100 the full control effect
An asterisk follows results filed as active; ? = inconclusive; . = no result shown; [ ] = remark or other dose. The sample as a whole holds a higher share of hits than the screen did.

SMILES | AMA1-RON2 inh | CHX counter | Shiga inhibitor | LASV entry inh | Marburg entry inh
COCCNC(=O)/C(C#N)=C/C=C/c1ccccc1 | -1% | 17* | 43 | -3%[46.1 µM] | ?
O=C(NN=C(Cc1ccccc1)Cc1ccccc1)c1ccccc1F | 53% | 38* | 91* | -3% | -1%[46.1 µM]
CCCCN(C(=O)CCN1C(=O)C2CC=CCC2C1=O)c1c(N)n(CCCC)c(=O)[nH]c1=O (stereo not given) | -5% | . | . | 0% | 19%
CC1CCCCC1NC(=O)C1CCN(S(=O)(=O)c2cccc3nonc23)CC1 (stereo not given) | -5% | -3 | 14 | 5%[46.1 µM] | 10%[46.1 µM]
CCOc1ccc2nc(NC(=O)c3ccc(C)o3)sc2c1 | -14% | . | . | 8.9µM* | ?
CN(C)S(=O)(=O)Oc1ccc(C(=O)Nc2ccc([N+](=O)[O-])cc2)cc1 | -4% | 6 | 19 | . | .
Cc1cc(C(=O)OCC(=O)Nc2ccccc2F)c(C)o1 | -4% | 15* | 98* | 16% | 13%[46.1 µM]
O=C(Nc1ccc2c(c1)OCCO2)N1CCOCC1 | 8% | 25 | 54 | ? | -4%[46.1 µM]
O=C(Nc1ccc(F)cc1)C(CCc1ccccc1)N1CCN(C(=O)c2ccco2)CC1 (stereo not given) | -12% | . | . | . | .
CCCCn1c(SCC(=O)NNC(=O)c2ccccc2)n[nH]c1=O | 40% | . | . | . | .
CCCOc1cccc(C(=O)Nc2cccc(NC(=O)c3ccco3)c2)c1 | 3% | 14* | 67 | -16% | 5%[46.1 µM]
CC(C)Oc1ccc(Cn2c(=O)sc3ccccc32)cc1 | 15% | -2 | -28 | 9% | -15%
Cc1ccc(S(=O)(=O)N2CCOCC2)cc1C(=O)NCc1ccccc1CN1CCCC1 | -1% | . | . | . | .
Cc1ccc(C(=O)/C=C/c2ccc(-c3ccc(C)cc3)o2)cc1 | -6% | 15 | 13 | -26% | 1%
CSc1ccc(C(=O)Nc2ccc(-c3nc4ccccc4s3)c(O)c2)cc1 | . | . | . | -19%[46.1 µM] | .
CC1CCN(c2nc3ccc(C(=O)O)cc3s2)CC1 | 0% | -7 | -24 | 0.63µM* | ?
CCOC(=O)N1CCN(CC(=O)Nc2sc(CC)cc2C(=O)c2ccc(OC)cc2)CC1 | -5% | -2 | -11 | ? | ?
Cc1cc(-c2ccccc2)n(-c2ccccc2)n1 | 23% | 40* | 94* | 8%[46.1 µM] | 3%[46.1 µM]
COc1ccc(NC(=S)NCc2cccs2)cc1 | 7% | 19* | 47* | 29% | 19%[46.1 µM]
CC(=O)Nc1ccc(S(=O)(=O)NCCc2ccccn2)cc1 | 1% | -1 | 2 | 1% | -6%
Cc1ccc(-c2ccc(CCC(=O)O)n2-c2cccc(C(=O)O)c2)cc1 | -15% | 71* | 152* | . | .
COC(=O)[C@H]1C(=O)C[C@@](C)(O)[C@@H](C(=O)OC)[C@@H]1c1ccccc1F | . | . | . | . | -11%[46.1 µM]
Oc1ccc(/C=N/N2CCCCC2)c(O)c1O | 4% | 2 | 12 | -6% | 0%[46.1 µM]
Cc1nnc(SCC(=O)NNC(=O)c2ccccc2)n1N | 24% | . | . | . | .
O=C(NC(=S)Nc1ccc(CN2CCOCC2)cc1)c1ccc([N+](=O)[O-])cc1Cl | 15% | 26* | 33 | 13%[46.1 µM] | ?
SMILES | AMA1-RON2 inh | CHX counter | Shiga inhibitor | LASV entry inh | Marburg entry inh
Cc1sc(NC(=O)c2ccc(F)cc2)c(CN2CCCCCC2)c1C | -3% | 43* | 175* | ? | ?
O=C(Nc1ccccn1)c1ccc(=O)[nH]n1 | 24% | 7 | -7 | 1% | ?
COC(=O)C(O)(c1ccc(N(C)C(=O)OC(C)C)cc1)C(F)(F)F (stereo not given) | 5% | 10 | 6 | ? | 23%
CCOc1cccc2sc(NC(=O)c3ccc(S(=O)(=O)N4CCCCC4)cc3)nc12 | . | . | . | 17%[46.1 µM] | .
NC1=NC(=O)C2N=CN(COCCO)C2=N1 (stereo not given) | . | . | . | . | 4%
CCCCCC(=O)Nc1ccc2ccccc2c1 | 19% | 50* | 61* | ? | 4%
Cc1ccc(C)c(N2CCN(C(=O)Cc3cn(C)c4ccccc34)CC2)c1 | ? | -3 | -18 | 21µM* | 18µM*
COc1ccc(CN2C(=O)C(CC(=O)NCCCCc3ccccc3)CC(C(=O)N(C)C)=C2C)cc1 (stereo not given) | -6% | . | . | . | .
Cc1occc1C(=O)Nc1ccc2ccccc2c1 | 1% | 43* | 113* | ? | ?
COc1cc(C)nc(NC(=O)NC(=O)c2ccc(C(F)(F)F)cc2)n1 | -4% | -2 | 11 | 17%[46.1 µM] | ?
CCc1cccc(NC(=O)CN(C)S(=O)(=O)c2cccc3nsnc23)c1 | 6% | -2 | -3 | -1% | -20%
C=C(C)Cn1c(=O)c2c(nc3n2CCN3c2ccc(CC)cc2)n(C)c1=O | . | . | . | 17%[46.1 µM] | .
COc1ccc(N2CCN(S(=O)(=O)c3ccc4c(c3)CCCN4C(C)=O)CC2)cc1 | . | . | . | 0%[46.1 µM] | .
C/C(=N\N1C(=O)c2ccccc2NC1c1ccco1)c1ccccc1O (stereo not given) | 104% | 32* | 65* | ? | 8.2µM*
CN1CCN(C(=S)Nc2cc([N+](=O)[O-])ccc2Cl)CC1 | -5% | 11* | -2 | 13% | 21%
COc1ccccc1Nc1nc(-c2cccs2)cs1 | -4% | 37* | 77* | ? | ?
C/C(=N\OCC(=O)Nc1ccccc1Br)c1cccs1 | 22% | 28* | 55* | . | .
CCOc1c(Cl)cc(CNc2ccc3[nH]c(=O)[nH]c3c2)cc1OC | . | . | . | -10%[46.1 µM] | ?
COc1ccc(N=c2cc(-c3ccc(O)cc3)oc3ccccc23)cc1 | -29% | 42* | 12* | -35% | 8%
CCOc1ccc(OCC)c(NC(=O)c2nnn(CC(=O)Nc3ccc(C)cc3C)c2N)c1 | . | . | . | 12%[46.1 µM] | 7%[46.1 µM]
Cc1cccc(Cn2cc(C(=O)c3ccccc3)c(=O)c3cc4c(cc32)OCO4)c1 | . | . | . | 2%[46.1 µM] | ?
CCCCN(CC)CCNC(=O)c1cc2c(=O)oc3ccc(C)cc3c2s1 | . | . | . | 7%[46.1 µM] | 15%[46.1 µM]
CCOC(=O)CCN1C(=O)[C@@H]2[C@H]3[C@H](O)[C@H](O)CC(=NOCc4ccccc4)[C@@H]3CC[C@H]2C1=O | . | . | . | ? | -7%[14.2 µM]
O=C(NC1CCSc2ccccc21)c1ccccc1Br (stereo not given) | -16% | 24* | 23* | . | .
Oc1ccc(N=Nc2n[nH]c(-c3ccccc3)n2)cc1 | 11% | 32* | 89* | ? | ?
SMILES | AMA1-RON2 inh | CHX counter | Shiga inhibitor | LASV entry inh | Marburg entry inh
Cc1ccc(C(=O)/C=C/c2ccco2)c(O)c1 | 5%[2.32 µM] | 37* | 56* | 1% | ?
COc1ccc(-c2cc(C(F)(F)F)n3nc(C(=O)Nc4sc5c(c4C(=O)OC(C)C)CCC(C)C5)cc3n2)cc1 (stereo not given) | . | . | . | 10%[46.1 µM] | .
COc1ccccc1C(=O)NC1(C(F)(F)F)C(=O)Nc2c1c(=O)[nH]c(=O)n2-c1ccccc1 (stereo not given) | . | . | . | 16%[46.1 µM] | 1%[46.1 µM]
CCOC(=O)CNS(=O)(=O)c1ccc(F)cc1Br | . | -5 | 2 | . | .
O=C(NNC(=S)Nc1ccc(Cl)cc1Cl)c1cccnc1 | 92% | . | . | . | .
Nc1ccccc1C(=O)/C=C/c1ccc2c(c1)OCO2 | ? | 69* | 116* | ? | ?
C=CCNc1ncnc2c1[nH]c1ccc(Cl)cc12 | 4% | 37* | 82* | 10µM* | ?
O=C(N/N=C/c1ccc(-c2ccccc2C(=O)O)o1)c1cccs1 | 0% | 33* | 49* | 26%[46.1 µM] | ?

Screening results deposited in PubChem BioAssay by National Center for Advancing Translational Sciences (NCATS).
